Laboratory results taken from PubChem BioAssay (NCATS).
Records with an inconclusive call do not appear. Entries that show only a call come without a potency. Calls of active or inactive are those of the source. Calls come from the whole dose curve; as a rule, active = well fitted curve in the direction sought with a large enough effect; inconclusive = small, poorly fitted or top-dose-only effect, or another doubt; inactive = no such curve, though single readings can be large; an effect the other way counts as inactive or inconclusive.

Key:
[1] = qHTS to identify inhibitors of the type 1 interferon - major histocompatibility complex class I in skeletal muscle: primary screen against the NCATS LOPAC collection (AID 1347405);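 note: lytic HiBiT luminescence reporting HLA-B protein level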; note: potency is the fitted concentration of half-maximal effect
Outline: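 Immortalized human C25cl48 myoblasts with HiBiT knocked into endogenous HLA-B*08:01 were stimulated with 4.0 ng/ml IFN-beta and given compounds in a 7-point, 1:4.3 titration from 46 uM final; after 24 hrs, lytic HiBiT luminescence was read.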

[2] = Validation qHTS assay for inhibitors of Activation Induced Cytidine Deaminase (AID): UDG Counterscreen signal (AID 1347427); note: potency is the fitted concentration of half-maximal effect
Outline: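 Counterscreen read of UDG activity (2 U/mL, 4/3x) in the FRET deamination format with AID (1 uM, 4/3x), DJC20/DJC23 substrates (250 nM, 4x), 4 h at room temperature. NaOH stop, fluorescence at 560 ex/665 em.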

[3] = Primary qHTS for inhibitors of La Crosse Virus (LACV) - induced cell death in SH-SY5Y cells (AID 1508616); note: potency is the fitted concentration of half-maximal effect
Outline: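 Luminescent ATP readout (ATPLite 1step, 5 min room temperature) measured rescue from LACV-induced death after 6 days of infection at 0.01 MOI; normalized to infected DMSO wells and uninfected DMSO wells.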

[4] = Counterscreen qHTS for small molecule stabilizers of the endoplasmic reticulum resident proteome: GLuc-NoTag assay (AID 1508627); note: potency is the fitted concentration of half-maximal effect
Outline: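 Luminescence of Gaussia luciferase secreted into the medium (coelenterazine, 0.07x final, unlysed cells) was the read-out. Human SH-SY5Y neuroblastoma cells constitutively secreting untagged GLuc received compound for 19 h, then 100 nM thapsigargin for 4 h.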

[5] = molecular target: Single-stranded DNA cytosine deaminase (Homo sapiens) (UniProt Q9GZX7); test: Validation qHTS assay for inhibitors of Activation Induced Cytidine Deaminase (AID): AID signal (AID 1347429); note: potency is the fitted concentration of half-maximal effect
Sequence of Single-stranded DNA cytosine deaminase (Homo sapiens) (Q9GZX7 whole entry, looked up): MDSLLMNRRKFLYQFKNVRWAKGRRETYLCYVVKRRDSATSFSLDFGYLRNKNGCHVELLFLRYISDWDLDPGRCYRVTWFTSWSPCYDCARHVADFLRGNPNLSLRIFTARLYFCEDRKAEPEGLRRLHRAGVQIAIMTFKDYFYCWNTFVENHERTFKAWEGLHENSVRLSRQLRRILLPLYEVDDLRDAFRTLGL
Outline: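 AID and UDG were combined and compounds added at final up to 114 uM, then DJC20/DJC23 FRET substrate was added for 4 hr at room temperature. NaOH was then added for 30 min before fluorescence was read at 540/590 nm.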

[6] = molecular target: Calcium and integrin-binding protein 1 (Homo sapiens) (UniProt Q99828); test: Validation qHTS for Identification of Calcium Integrin Binding protein 1 (CIB1) Competitor (AID 1508618)
Sequence of Calcium and integrin-binding protein 1 (Homo sapiens) (Q99828 whole entry, looked up): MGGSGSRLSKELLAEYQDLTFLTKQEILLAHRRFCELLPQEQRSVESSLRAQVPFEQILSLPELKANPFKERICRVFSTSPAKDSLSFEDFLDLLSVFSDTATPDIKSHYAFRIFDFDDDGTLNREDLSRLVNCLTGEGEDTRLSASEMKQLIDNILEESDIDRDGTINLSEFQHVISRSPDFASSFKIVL
Outline: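 Displacement of FITC-alphaIIb peptide (100 nM) from CIB1-GST (1 uM) is monitored by polarization in quantitative HTS format; buffer carries 5 mM CaCl2 and 125 mM NaCl at pH 7.4, incubations are at room temperature.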

[7] = qHTS for inhibitors of adenylyl cyclases using a fission yeast platform: a pilot screen against the NCATS LOPAC library (AID 1347410)
Outline: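 Inhibition of GNAS-stimulated AC9 activity in S. pombe was inferred from derepression of a PKA-repressed fbp1-GFP reporter, measured as cytometric fluorescence after 18 h at 30C with compounds at up to 57 µM.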

[8] = Primary qHTS for small molecule stabilizers of the endoplasmic reticulum resident proteome: Secreted ER Calcium Modulated Protein (SERCaMP) assay (AID 1508630); note: potency is the fitted concentration of half-maximal effect
Outline: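 GLuc-SERCaMP-expressing SH-SY5Y cells, pretreated 16 h with compound, are challenged with thapsigargin to empty ER calcium stores; after 4 h, coelenterazine is added directly to the medium and luminescence is imaged.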

| Structure (SMILES) | Potency [1] | Potency [2] | Potency [3] | Potency [4] | Potency [5] | outcome [6] | outcome [7] | Potency [8] |
| --- | --- | --- | --- | --- | --- | --- | --- | --- |
| N.N.N.N.N.N.N.N.N.N.N.N.N.N.O.O.[Ru+4].[Ru+5].[Ru+5] | inactive | 39.8 µM (active) | inactive | 7.08 µM (active) |  |  |  |  |
| O=C(/C=C/c1ccc(O)c(O)c1)OCCc1ccccc1 | inactive | inactive | 0.631 µM (active) | inactive | inactive | inactive |  |  |
| CC(C)(NS(=O)(=O)c1ccc(Oc2ccc(F)cc2)cc1)C(=O)NO | inactive |  |  |  |  | inactive | inactive |  |
| COc1cccc(C(=O)NCCN2CCN(c3ccc(Cl)cc3)CC2)c1 | inactive | inactive | inactive |  |  | inactive |  |  |
| Nc1nc2ccc(Cl)cc2n2c(-c3ccccc3)nnc12 | inactive |  |  |  |  | inactive | inactive |  |
| O=C(c1ccc(OCCCc2cnc[nH]2)cc1)C1CC1 | inactive | inactive | inactive |  | inactive | inactive |  |  |
| Cc1ccc(O)c(N=Nc2ccccc2)n1 | inactive | inactive | inactive | inactive | inactive |  |  | inactive |
| COc1cccc(OC)c1OCCNCC1COc2ccccc2O1 (configuration not stated) | inactive | inactive | inactive |  | inactive | inactive |  | inactive |
| O=C1C(SCCO)=C(SCCO)C(=O)c2ccccc21 | 10 µM (active) | inactive |  |  | 10 µM (active) |  |  | 25.1 µM (active) |
| CCCCCCCCc1ccc(-c2ccc(C(=O)O)cc2)cc1 | inactive | inactive | inactive |  | inactive | inactive |  |  |
| Nc1ccn([C@H]2O[C@H](CO)[C@@H](O)C2(F)F)c(=O)n1 | inactive |  |  |  |  | inactive | inactive |  |
| COc1ccc(/C=C2\COc3ccc(C)cc3C2=O)cc1O | 14.1 µM (active) |  |  |  |  | inactive | inactive |  |
